Assay outcomes as filed in PubChem BioAssay.
HP1b chromo inh: blocks HP1-beta chromodomain binding to methylated histone tails; AlphaScreen HP1-beta / biotin-H3K9me3 peptide binding; P83916; AID 540317; hit rate 0.56% among 390,000; Potency, µM (titrated, usually from 114 µM), inactives show top-dose activity change, negative = inhibition, hits mostly inhibitors; further: nearly all actives have a fitted effect of over 70% in size
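Compound inhibition of the preformed complex between 50 nM HP1-beta and 50 nM biotinylated H3K9me3 peptide was read by AlphaScreen. Buffer was PBS pH 7.4 with 0.01% Tween-20. Incubations ran 30 min at room temperature, with 10 ug/mL donor/acceptor beads.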
BAZ2B block: blocks human BAZ2B; hit rate 4.4% among 360,000; AID 504333; AlphaScreen BAZ2B-H3K14Ac peptide displacement; Potency, µM (doses to about 114 µM), for the others: at the highest dose activity change, negative = inhibition, most hits filed as inhibitors; Q9UIF8; further: on the % scale 0 is the no-effect control and ±100 the full control effect; nearly all actives have a fitted effect of over 60% in size
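In this displacement format the biotinylated H3(5-23) peptide acetylated at Lys14 serves as ligand at 50 nM, with BAZ2B at 50 nM in PBS pH 7.4 containing 0.01% Tween-20. Donor and acceptor beads are 10 ug/mL final.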
G9a inh: G9a (human) methyltransferase inhibition; Q96KQ7; G9a H3K9 monomethylation, AlphaScreen, 2 h; Potency, µM (series often up to 102 µM), inactives show at the top dose activity, negative = inhibition, hits mostly inhibitors; hit rate 8.8% among 350,000; further: on the % scale 0 is the no-effect control and ±100 the full control effect; nearly all actives have a fitted effect of over 75% in size
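Methyltransferase reactions run at room temperature for 2 h (20 nM enzyme, 500 nM biotin-H3K9 peptide, 20 uM SAM) after a 15 min compound preincubation; product detected by AlphaScreen beads and anti-H3K9me1 antibody.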
JMJD2A Tudor inh: blocks the human JMJD2A Tudor domain; O75164; AlphaScreen JMJD2A-Tudor / H3K4me3 peptide binding; Potency, µM (titrated, usually from 114 µM), inactives show top-dose activity change, negative = inhibition, actives largely listed as inhibitors; hit rate 4.4% among 390,000; further: on the % scale 0 is the no-effect control and ±100 the full control effect; nearly all actives have a fitted effect of over 50% in size
Sfp PPTase inh: inhibitors of Bacillus subtilis Sfp phosphopantetheinyl transferase; hit rate 3.5% among 310,000; Potency, µM, for the others: largest response in the series, negative = inhibition, usual class: inhibitors; Biochemical Sfp PPTase activity, qHTS; Q9F4F7;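 further: the enzyme is Sfp with the accession as filed and its product quenches rhodamine fluorescence; 0% = enzyme reaction without inhibitor and -100% = no enzyme wells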
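Fluorescence-quenching assay with 15 nM Sfp, 5 uM rhodamine-CoA and 12.5 uM BHQ-2-labelled ybbR peptide in pH 7.6 Hepes/MgCl2 buffer. Enzyme was pre-incubated with compound for 15 min at room temperature. Rate was taken from the 30-min fluorescence change (525/598 nm).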
L3MBTL1 block: L3MBTL1 (human) inhibition | Q9Y468 | AlphaScreen L3MBTL1–H3K9me1 peptide binding | Potency, µM (highest dose often 57.1 µM), for inactives: at the top dose activity, negative = inhibition, hits mostly inhibitors | hit rate 0.66% among 230,000; further: on the % scale 0 is the no-effect control and ±100 the full control effect; nearly all actives have a fitted effect of over 60% in size
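AlphaScreen proximity signal between nickel-chelate acceptor and streptavidin donor beads (final 10 ug/mL) reports binding of 50 nM L3MBTL1 to 75 nM biotin-H3 K9me1 peptide; complex incubated with compounds 30 min at room temperature; cefsulodin titration as control.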
* = called active by the depositor; ? = inconclusive; nt = no result given; [ ] = remark or other dose. Rows were chosen to be rich in hits. Some 12% of all compounds tested hit in one or more screens of this group. The call rests on the fitted dose curve; in most records, active means well fitted curve in the direction sought with a large enough effect; inconclusive means small, poorly fitted or top-dose-only effect, or another doubt; inactive means no such curve, though single readings can be large; an effect the other way counts as inactive or inconclusive. Potency means the concentration at half of the fitted maximal effect.

SMILES	HP1b chromo inh	BAZ2B block	G9a inh	JMJD2A Tudor inh	Sfp PPTase inh	L3MBTL1 block
CCn1c(CCNC(=O)c2ccccc2Cl)n[nH]c1=S	33%	4%	nt	40µM*	6%	-4%
N/C(=N\N=C/c1ccc(F)cc1)N/N=C\c1ccc(F)cc1	-8%	?	50µM*	?	-7%	11%
CC(=O)c1ccc(NC(=O)C2CCN(S(=O)(=O)c3cccc4cccnc34)CC2)cc1	31%	-4%	50µM*	-23%	8%	-16%
COc1ccc(N2CCC(CNC(=S)Nc3c(C)cc(C)cc3C)C2)cc1 (centres undefined)	7.1µM*	20µM*	?	35µM*	?	nt
CCOC(=O)c1cc(S(=O)(=O)N2CCN(c3cc(C)ccc3C)CC2)[nH]n1	-4%[57 µM]	50µM*	4µM*	-33%	nt	nt
Cc1cc(-c2ccc(/C=N/n3cnnc3)o2)c(C)c([N+](=O)[O-])c1	-9%	-37%	40µM*	?	-19%	nt
OC(COC(c1ccccc1)c1ccccc1)CN1CCOCC1 (centres undefined)	18%	3%	1%	?	10%	21%
Cc1ccc(S(=O)(=O)NNC(=O)c2ccncc2)cc1[N+](=O)[O-]	21%	-30%	50µM*	4µM*	-4%	nt
N=C1/C(=C\c2ccc(SCc3ccccc3)o2)C(=O)N=C2SC=NN12	24%	-20%	50µM*	-31%	5%	nt
COc1ccc([C@]23Cc4cc(OC)c(OC)cc4C(O2)c2c(c4ccccc4oc2=O)O3)cc1	nt	10µM*	?	nt	-19%	nt
Brc1ccc(/C=N/n2cnnc2)s1	19%	-8%	5%	-14%	10%	-3%
CC[n+]1c(/C=C(\C)SC)sc2ccccc21	34%	79µM*	79µM*	?	79µM*	-7%
CCCN(C(=O)C(C)Oc1cccc(Cl)c1)c1c(N)n(Cc2ccccc2)c(=O)[nH]c1=O (centres undefined)	25%	-9%	nt	-10%	2%	nt
O=S(=O)(c1ccccc1Br)N1CCN(c2nc(-c3cccs3)nc3ccccc23)CC1	37%	nt	nt	-24%	nt	nt
Oc1ccc(O)c(Cc2nc3ccccc3s2)c1	20µM*	?	10µM*	13µM*	50µM*	?
CCC(=O)N1CCc2cc(Br)cc(S(=O)(=O)CCC(=O)NCc3ccc(F)cc3)c21	30%	1%	9%[59 µM]	-4%	nt	nt
Cc1ccc2[nH]c3c(N4CCN(Cc5ccc6c(c5)OCO6)CC4)ncnc3c2c1	nt	?	50µM*	nt	-8%	-3%
CCOc1ccc(C(=O)Nc2cccc(NC(=O)c3ccc(C(C)(C)C)cc3)c2)cc1Br	25%	0%	-3%[59 µM]	-6%	nt	nt
CC1CCN(c2ccc(NC(=S)NC(=O)c3ccco3)cc2)CC1	-7%	8.9µM*	-40%[12.7 µM]	?	-6%	-1%
Cc1ccc(-n2c(-c3ccccc3)c[nH]c2=S)cc1	-5%	-10%	2.8µM*	11µM*	-22%	nt
COc1ccccc1CCNC(=O)CCCn1c(=O)c2cccn2c2cccnc21	35%	-2%	-3%[59 µM]	-6%	nt	nt
Cc1cc(/C=C2/C(=N)N3C(=NC2=O)SN=C3S(C)(=O)=O)c(C)n1-c1ccc(F)cc1	16%	nt	40µM*	-24%	-13%	nt
Cc1ccccc1C(OCC(O)CN1CCC(C(N)=O)CC1)c1ccccc1 (centres undefined)	-1%	-11%	-7%	-11%	8%	nt
CCOC(=O)Cn1cc(/C=N/N2C(=O)C3C4C=CC(C4)C3C2=O)c2ccccc21 (centres undefined)	-20%	-17%	nt	?	0%	49%
C#CCOCCOCCOCCNc1nc(N2CCN(C(=O)CCCCCCCCCCNC(=O)Cn3cc(CCCCCN)nn3)CC2)nc(N2CCN(C(=O)CCCCCCCCCCNC(=O)[C@H]([C@@H](C)CC)n3cc(CCCCCN)nn3)CC2)n1	?	?	-49%[2.33 µM]	79µM*	nt	5%
SMILES	HP1b chromo inh	BAZ2B block	G9a inh	JMJD2A Tudor inh	Sfp PPTase inh	L3MBTL1 block
COc1cccc(C(=O)CN2CCN(S(=O)(=O)c3ccc(Br)cc3)CC2)c1	38%	2%	?	-25%	-2%	9%
CCN1CCN(c2ccc(S(=O)(=O)N3CCCCC3)cc2NC(=O)c2sccc2C)CC1	9%	?	2.2µM*	-29%	nt	-10%
Cc1ccccc1OCCC(=O)N1CCN(S(=O)(=O)c2ccc(Cl)cc2)CC1	34%	-28%	45µM*	-18%	nt	-2%
Cc1ccccc1-c1nccc(-n2ccnc2)n1	nt	nt	nt	nt	56µM*	nt
COc1cccc2sc(N(CCN(C)C)C(=O)c3ccc(S(=O)(=O)N4CCCC4)cc3)nc12	-6%	-18%	-49%	-10%	3%	nt
CCOc1cc(/C=C2\SC(=S)N(NS(=O)(=O)c3ccccc3)C2=O)ccc1O	2%	?	-1%[2.33 µM]	-27%	-15%	nt
CCN(CC)CCCC(C)Nc1nc(C)cc(Nc2ccc3nc(C)cc(N)c3c2)n1 (centres undefined)	nt	nt	nt	nt	0%	nt
O=C(CN1C(=O)CSc2ccc(S(=O)(=O)N3CCOCC3)cc21)NCc1ccc(Cl)cc1	22%	-5%	14%[59 µM]	-12%	0%	nt
COc1cc(OC)c(NS(=O)(=O)c2cc3c(cc2C)N(C(C)=O)CCO3)cc1Cl	3%	-12%	-29%[59 µM]	-14%	nt	nt
COc1ccc(CC(=O)NC2CC(=O)N(c3cccc(F)c3)C2)cc1 (centres undefined)	17%	2%	6%[59 µM]	-12%	nt	nt
Cc1cccc(NS(=O)(=O)c2ccc3[nH]c(=O)cc(C(=O)OC(C)C(=O)Nc4ccc([N+](=O)[O-])cc4)c3c2)c1 (centres undefined)	2%	-36%	45µM*	?	15%	-20%
Cc1cccc(-n2c(-c3csc(C)c3C)n[nH]c2=S)c1	-2%	-11%	1.1µM*	22µM*	2%	-10%
C#CCOCCOCCOCCNc1nc(N2CCN(C(=O)CCCCCCCCCCNC(=O)[C@H](CCCCN)n3cc(C)nn3)CC2)nc(N2CCN(C(=O)CCCCCCCCCCNC(=O)[C@@H]([C@H](C)CC)n3cc(CCCCCN)nn3)CC2)n1	nt	56µM*	7%[2.33 µM]	nt	nt	-15%
COc1cccc(-c2cn3c(n2)sc2cc(C(=O)NCc4cccs4)ccc23)c1	49%	-1%	-2%[59 µM]	2%	nt	nt
O=C(Nc1ccc(F)cc1)C1CCN(c2nc3ccccc3n3cccc23)CC1	-11%	?	?	?	nt	nt
COc1ccc(-c2csc(NC(=O)C3CCCO3)n2)cc1 (centres undefined)	13%	?	13µM*	?	-17%	-3%
CC1C(=O)N2CCCc3cc(S(=O)(=O)Nc4ccccc4C(N)=O)cc1c32 (centres undefined)	11%	-1%	45µM*	-10%	nt	-1%
Cc1cccc(NC(=O)c2c(NC(=O)c3ccccc3)sc3c2CCC3)c1	108%	-1%	36%[59 µM]	21%	nt	nt
COc1cc(C(CCN2CCOCC2)c2c(OC)cc(OC)c3ccc(=O)oc23)cc(OC)c1OC (centres undefined)	nt	nt	-6%[59 µM]	nt	-11%	nt
